Laboratory results from PubChem BioAssay (NCATS).
Inconclusive results are not listed. Activity calls are given as the source filed them. Calls follow the shape of the dose curve; as a rule, active = well fitted cell-killing curve with a large enough effect; inconclusive = small, poorly fitted or top-dose-only effect; inactive = no such curve, though single readings can be large or run the other way.
Potency is read from the fitted curve at half-maximal effect.

Assay: Quantitative High-Throughput drug screen in 47 multiple myeloma cell lines against the NCATS MIPE library collection: JIM3_ECACC cell viability assay (AID 1918963; also: nearly all actives have a fitted effect of over 35% in size)
Conditions: JIM3 myeloma viability, CellTiter-Glo ATP, 48 h; series mostly up to 45.8 µM; viability, percent of control: at the top concentration
Excerpt: PI: Beverly A. Mock Ph.D.
Laboratory of Cancer Biology and Genetics,
Center for Cancer Research, National Cancer Institute,
National Institute of Health, Bethesda, Maryland
Drug resistance and disease progression are common in multiple myeloma (MM) patients, underscoring the need for new therapeutic combinations. […] We hypothesized that effective combinations would reduce MYC expression and enhance p16 activity. […] These preclinical data identify potentially useful drug combinations for evaluation in drug-resistant MM and reveal potential mechanisms of combined drug sensitivity.
Described herein is the primary MIPE qHTS used to cherrypick compounds. Validated compounds were then further tested for potential synergistic activiy.
[1] Peat TJ, Gaikwad SM, Dubois W, Gyabaah-Kessie N, Zhang S, Gorjifard S, Phyo Z, Andres M, Hughitt VK, Simpson RM, Miller MA, Girvin AT, Taylor A, Williams D, D'Antonio N, Zhang Y, Rajagopalan A, Flietner E, Wilson K, Zhang X, Shinn P, Klumpp-Thomas C, McKnight C, Itkin Z, Chen L, Kazandijian D, Zhang J, Michalowski AM, Simmons JK, Keats J, Thomas CJ, Mock BA. Drug combinations identified by high-throughput screening promote cell cycle transition and upregulate Smad pathways in myeloma. Cancer Lett. 2023 Aug 1;568:216284. doi: 10.1016/j.canlet.2023.216284. Epub 2023 Jun 24. PMID: 37356470; PMCID: PMC10408729.
SEQUENCE No. (e.g., 1, 2, 3, etc.); […] (e.g., Cells, Incubation, Reagent, etc.); VALUE and DESCRIPTION.
1; Cells; 5 uL; white, solid bottom 1536-well Greiner assay plate.
2; Compounds; 23 nL; Kalypsis pin tool (Wako USA) equipped with a 1536-well pin head to transfer to the assay plates.
3; Incubation; 48 hours; 37C incubation.
4; Reagent;5uL; CellTiter Glo (Promega).
5; Detector; 425V; Luminescence; Viewlux PerkinElmer.
NOTES (numbers refer to Sequence numbers above)
1. The cell-based screening methods employed in this study were like those previously published. Briefly, the corresponding myeloma cell lines were screened in 1,536-well plates with 500 cells, 5-uL per well for inhibition of cell viability (assessed by measuring ATP levels with CellTiterGlo).
2. NCATS MIPE 4.0 library of approved and investigational drugs were added using the Kalypsis pin tool. Wells treated with DMSO only for 100% viability and media only wells for 0% viability were used as controls.
3. The assay plates were covered and incubated for 48 hours in a 37C, 5% CO2 incubator with controlled humidity.
4. After 48 hours, CellTilter-GloTM luminescent substrate mix (Promega) reagent was added to the assay plate and plates we incubated for 5 min at room temperature.
5. Signal was measured as median relative luminescence units on a ViewLux (PerkinElmer) multiplate reader.
[1] Heske CM, Davis MI, Baumgart JT, Wilson K, Gormally MV, Chen L, Zhang X, Ceribelli M, Duveau DY, Guha R, Ferrer M, Arnaldez FI, Ji J, Tran HL, Zhang Y, Mendoza A, Helman LJ, Thomas CJ. Matrix Screen Identifies Synergistic Combination of PARP Inhibitors and Nicotinamide Phosphoribosyltransferase (NAMPT) Inhibitors in Ewing Sarcoma. Clin Cancer Res. 2017 Dec 1;23(23):7301-7311. doi: 10.1158/1078-0432.CCR-17-1121. Epub 2017 Sep 12. PMID: 28899971; PMCID: PMC6636827.
With `CCOC1OC(=O)C[C@H]1NC(=O)[C@@H]1CCCN1C(=O)[C@@H](NC(=O)c1ccc(N)c(Cl)c1)C(C)(C)C` (stereo not given in full) the “viability, percent of control” value was 113% (inactive).
With `Nc1ncnc2ccccc12` the “viability, percent of control” value was 95.7% (inactive).
In the case of `CN1C[C@H]2c3ccccc3Oc3ccc(Cl)cc3[C@@H]2C1`, the “viability, percent of control” value is reported as 92.9% (inactive).
In the case of `C=CCc1ccc(O)c(-c2ccc(O)c(CC=C)c2)c1`, the Potency is reported as 20.9 µM (active).
In the case of `O=C(O)c1cc(O)c2c(c1)C(=O)c1cccc(O)c1C2=O`, the “viability, percent of control” value is reported as 112% [at 92.2 µM] (inactive).
With `N#CC(=C(N)Sc1ccccc1N)C(C#N)=C(N)Sc1ccccc1N` the Potency was 18.7 µM (active).
For `CC=C(C)C(=O)O[C@H]1C(C)=C[C@]23C(=O)[C@@H](C=C(CO)[C@@H](O)[C@]12O)[C@H]1[C@@H](C[C@H]3C)C1(C)C`, the Potency was 18.7 µM (active).
With `CO[C@H]1C=CC=C(C)C(=O)NC2=CC(=O)C(NCCN(C)C)=C(C[C@@H](C)C[C@H](OC)[C@@H](O)[C@@H](C)C=C(C)[C@@H]1OC(N)=O)C2=O` the Potency was 0.0743 µM (active).
In the case of `Nc1ncnc2c1ncn2[C@@H]1O[C@H](CO)C[C@@H]1O`, the “viability, percent of control” value is reported as 91.8% (inactive).
With `CO[C@H]1C[C@@H]2CC[C@@H](C)[C@@](O)(O2)C(=O)C(=O)N2CCCC[C@@H]2C(=O)O[C@H]([C@@H](C)C[C@@H]2CC[C@H](O)[C@H](OC)C2)CC(=O)[C@H](C)C=C(C)[C@@H](O)[C@@H](OC)C(=O)[C@H](C)C[C@H](C)C=CC=CC=C1C` the “viability, percent of control” value was 71.9% (inactive).
In the case of `CC(C)OC(=O)C(C)(C)Oc1ccc(C(=O)c2ccc(Cl)cc2)cc1`, the “viability, percent of control” value is reported as 115% (inactive).
For `CC(C)=CC[C@@H](O)C1=CC(=O)c2c(O)ccc(O)c2C1=O`, the Potency was 16.6 µM (active).
For `CS(=O)(=O)N(Cc1ccco1)CC(O)Cn1c2ccccc2c2ccccc21` (stereo not given), the Potency was 14.8 µM (active).
For `NC1=N[C@@]2(c3cc(NC(=O)c4ccc(F)cn4)ccc3F)COC[C@@H]2CS1`, the “viability, percent of control” value was 135% (inactive).
In the case of `OC[C@H]1O[C@@H](Oc2cc(O)cc(C=Cc3ccc(O)cc3)c2)[C@H](O)[C@@H](O)[C@H]1O`, the “viability, percent of control” value is reported as 123% (inactive).
In the case of `CN(C)c1cc(NC(=O)CNC(C)(C)C)c(O)c2c1C[C@@H]1C[C@H]3[C@H](N(C)C)C(=O)C(C(N)=O)=C(O)[C@@]3(O)C(=O)C1=C2O`, the “viability, percent of control” value is reported as 110% (inactive).
In the case of `O=C1c2c(O)cc(O)cc2O[C@H](c2cc(O)c(O)c(O)c2)[C@H]1O`, the “viability, percent of control” value is reported as 117% (inactive).
With `CCc1ccc(OCc2ccccc2C(=O)Nc2ccc3nc(C)cc(N)c3c2)cc1` the Potency was 2.64 µM (active).
In the case of `O=C(CCCCCCC(=O)Nc1ccccc1)NO`, the Potency is reported as 5.9 µM (active).
With `CNC(=O)c1ccc2cc(C3(O)CCn4cncc43)ccc2c1` (stereo not given) the “viability, percent of control” value was 95.9% (inactive).
With `N#Cc1ccc(NC(=O)Nc2ccccc2Br)c2n[nH]nc12` the “viability, percent of control” value was 69.3% (inactive).
With `O=c1c(-c2ccc(O)cc2)coc2cc(OC3O[C@H](CO)[C@H](O)[C@H](O)[C@H]3O)cc(O)c12` (stereo not given in full) the Potency was 4.69 µM (active).
For `CCCCCN(C)CCC(O)(P(=O)(O)O)P(=O)(O)O`, the “viability, percent of control” value was 109% (inactive).
For `NC(=O)c1ccc2nc(-c3ccc(Oc4ccc(Cl)cc4)cc3)[nH]c2c1`, the Potency was 0.105 µM (active).
For `CNC1CCC(N(Cc2cccc(-c3ccncc3)c2)C(=O)c2sc3c(F)ccc(F)c3c2Cl)CC1` (stereo not given), the Potency was 16.6 µM (active).
In the case of `C[C@@H]1CCN(C(=O)CC#N)C[C@H]1N(C)c1ncnc2[nH]ccc12`, the “viability, percent of control” value is reported as 80.2% (inactive).
With `CO[C@H]1C(=O)[C@]2(C)[C@@H](OC)C[C@H]3OC[C@@]3(OC(C)=O)[C@H]2[C@H](OC(=O)c2ccccc2)[C@]2(O)C[C@H](OC(=O)[C@H](O)[C@@H](NC(=O)OC(C)(C)C)c3ccccc3)C(C)=C1C2(C)C` the “viability, percent of control” value was 23.1% (inactive).
In the case of `Cc1cnc(C(=O)O)c[n+]1[O-]`, the “viability, percent of control” value is reported as 97% (inactive).
For `Cc1c(NC(=O)c2ccc(C(C)(C)C)cc2)cccc1-c1cn(C)c(=O)c(Nc2ccc(C(=O)N3CCOCC3)cc2)n1`, the Potency was 13.2 µM (active).
For `CC(C)C(=O)Nc1ncc(-c2cc(C(F)F)nn2-c2c(Cl)cccc2Cl)s1`, the Potency was 23.5 µM (active).
With `O=c1cc(-c2ccccc2)oc2cc(O)cc(O)c12` the Potency was 16.6 µM (active).
For `O=c1[nH]cnc2c1ncn2[C@H]1CC[C@@H](CO)O1`, the “viability, percent of control” value was 124% (inactive).
For `Cn1cc(C=C2C(=O)Nc3cccnc32)c2ccccc21`, the Potency was 16.6 µM (active).
For `CC(C)C(C)C=CC(C)C1CCC2C3=CC=C4CC(O)CCC4(C)C3CCC21C` (stereo not given), the “viability, percent of control” value was 124% (inactive).
For `Cc1ccccc1C(C(=O)NC1CCCCC1)N(C(=O)Cn1ccnc1C)c1cccc(F)c1` (stereo not given), the “viability, percent of control” value was 109% (inactive).
In the case of `COc1cc(NC(=O)c2ccc(-c3ccc(Cl)cc3)o2)cc(OC)c1`, the Potency is reported as 11.8 µM (active).
With `CC(C)C[C@H](CC(=O)O)C(=O)N[C@@H](Cc1c[nH]c2ccccc12)C(=O)N[C@@H](C)c1ccccc1` the “viability, percent of control” value was 106% (inactive).
With `Cc1ccc(C(=O)Nc2cccc(C(F)(F)F)c2)cc1Nc1nc(-c2cccnc2)nc2c1cnn2C` the Potency was 10.5 µM (active).
With `CC=CC(=O)N(CC)c1ccccc1C` the “viability, percent of control” value was 104% (inactive).
In the case of `CCNc1cc(NC2CCC(O)CC2)nc(Nc2ccc3c(ccn3Cc3ccccc3)c2)n1` (stereo not given), the Potency is reported as 20.9 µM (active).
